Laboratory results published in paper PMC5540273 (PLoS ONE, 2017).

tested on: CLK4; details: concentration: 1 μM, replicates: in singlicate; n = 1
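Note: KINOMEscan kinase panel screen.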

Row | Compound | %Inh
1 | Oc1cc(Nc2ccnc3cc(I)ccc23)ccc1F [GW552771] | 9%
2 | CC(C)c1nc(-c2cccc(NS(=O)(=O)c3c(F)cccc3F)c2F)c(-c2ccnc(Nc3ccc(N4CCOCC4)nc3)n2)s1 [GSK2008607] | 0%
3 | CCn1c(-c2nonc2N)nc2c(C#CC(C)(C)O)nc(OC[C@H](N)c3ccccc3)cc21 [GSK943949] | 8%
4 | CC(C)(C)c1ccc2nccc(Nc3cccc(O)c3)c2c1 [GW856795] | 0%

tested on: CSF1R-autoinhibited; details: concentration: 1 μM, replicates: in singlicate; n = 1

Row | Compound | %Inh
5 | CN1CCN(CCCNc2nccc(-c3c(-c4ccc(F)cc4)nn4cc(C(F)(F)F)ccc34)n2)CC1 [GW621581] | 0%
6 | C[C@@H]1CC[C@@H](C(=O)Nc2ccccc2)CN1c1cc(-c2ccc3c(N)n[nH]c3c2)nc(N)n1 [GSK2286062] | 10%
7 | Cl.Cl.NCC(NCc1ccc(-c2ccnc3[nH]ccc23)s1)c1ccccc1 (stereo not drawn) [GSK1321565] | 19%
8 | Nc1n[nH]c2cnc(-c3ccccc3)cc12 [SB-642124] | 0%
9 | COc1cccc(NC(=O)NC2CCN(c3ccnc(Nc4cc(OC)c(OC)c(OC)c4)n3)C2)c1 (stereo not drawn) [GSK1379763] | 6%
10 | COc1cccc(C(=O)Nc2cccc(Oc3ccc4nc(NC(=O)C5CC5)cn4n3)c2)c1 | 94.2%
11 | c1ccc(-c2n[nH]cc2Nc2ccnc3ccccc23)nc1 [GW694077] | 29%
12 | O=C(Nc1cccc(-c2nn3ccccc3c2-c2ccnc(Nc3cccc(C(F)(F)F)c3)n2)c1)c1c(F)cccc1F [GSK292658] | 0%
